PubChem BioAssay (NCATS)
Where “and” joins values, the source holds several entries; their conditions need not be identical. Equal entries are not always repeated. Results filed as inconclusive are left out. Calls of active or inactive are those of the source. Unless noted, calls follow the shape of the full dose curve.

What was measured:
[1] = qHTS for Inhibitors of the Functional Ribonucleoprotein Complex (vRNP) of Lassa (LASV) Arenavirus: LASV Primary Screen - GLuc reporter signal (AID 1347082; calls by dose curve; tested in HEK293 reporter line; also: % is scaled to controls: 0 for no effect and ±100 for the full control effect; nearly all actives have a fitted effect of over 60% in size)
[2] = qHTS for Inhibitors of the Functional Ribonucleoprotein Complex (vRNP) of Lassa (LASV) Arenavirus: Viability assay - alamar blue signal for LASV Primary Screen (AID 1347083; calls by dose curve; tested in HEK293 reporter line; also: % is scaled to controls: 0 for no effect and ±100 for the full control effect; nearly all actives have a fitted effect of over 80% in size)
[3] = qHTS for Inhibitors of the Functional Ribonucleoprotein Complex (vRNP) of Lymphocytic Choriomeningitis Arenaviruses (LCMV): Viability assay - alamar blue signal for LCMV Primary Screen (AID 1347085; calls by dose curve; tested in HEK293 reporter line; also: % is scaled to controls: 0 for no effect and ±100 for the full control effect; nearly all actives have a fitted effect of over 80% in size)
[4] = biological target: Nucleoprotein (Lymphocytic choriomeningitis virus (strain Armstrong)) (UniProt P09992); assay: qHTS for Inhibitors of the Functional Ribonucleoprotein Complex (vRNP) of Lymphocytic Choriomeningitis Arenaviruses (LCMV): LCMV Primary Screen - GLuc reporter signal (AID 1347086); also: % is scaled to controls: 0 for no effect and ±100 for the full control effect; nearly all actives have a fitted effect of over 70% in size
Chain of Nucleoprotein (Lymphocytic choriomeningitis virus (strain Armstrong)) (P09992 whole entry, looked up): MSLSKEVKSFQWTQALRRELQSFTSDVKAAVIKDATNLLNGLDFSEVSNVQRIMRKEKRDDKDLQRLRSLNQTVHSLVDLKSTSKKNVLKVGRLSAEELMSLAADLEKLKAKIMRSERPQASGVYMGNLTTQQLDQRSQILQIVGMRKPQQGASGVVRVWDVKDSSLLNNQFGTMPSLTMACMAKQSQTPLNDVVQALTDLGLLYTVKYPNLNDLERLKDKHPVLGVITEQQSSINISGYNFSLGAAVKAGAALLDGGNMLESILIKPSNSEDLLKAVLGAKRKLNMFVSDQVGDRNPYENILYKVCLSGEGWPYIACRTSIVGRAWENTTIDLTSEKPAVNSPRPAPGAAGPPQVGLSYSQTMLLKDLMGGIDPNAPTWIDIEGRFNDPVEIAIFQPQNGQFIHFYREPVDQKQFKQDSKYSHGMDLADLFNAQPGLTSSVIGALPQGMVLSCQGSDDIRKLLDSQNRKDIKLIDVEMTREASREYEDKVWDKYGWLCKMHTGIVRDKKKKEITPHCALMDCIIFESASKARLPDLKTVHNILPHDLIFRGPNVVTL

[5] = Primary qHTS for inhibitors of SARS-S pseudo-typed particle cell entry (AID 1479145); also: nearly all actives have a fitted effect of over 45% in size
[6] = Primary qHTS for Huh7 cytotoxicity: counterscreen for inhibitors of MERS-S pseudotyped particle cell entry (AID 1479147); settings: outcome: dose series up to 57.1 µM unless noted; as to activity change, negative = cytotoxicity: % is scaled to controls: 0 for no effect and ±100 for the full control effect
[7] = Primary qHTS for inhibitors of MERS-S pseudo-typed particle cell entry (AID 1479149); also: nearly all actives have a fitted effect of over 60% in size; also: potency is read from the fitted curve at half-maximal effect; as to activity change, negative = inhibition: % is scaled to controls: 0 for no effect and ±100 for the full control effect
[8] = Primary qHTS for Vero E6 cytotoxicity: counterscreen for inhibitors of SARS-S pseudo-typed particle cell entry (AID 1479150); settings: outcome: dose series up to 57.1 µM unless noted; as to activity change, negative = cytotoxicity: % is scaled to controls: 0 for no effect and ±100 for the full control effect
[9] = Cytotoxicity counterscreen for inhibitors of SARS-CoV-2 cell entry (AID 1645845); also: nearly all actives have a fitted effect of over 50% in size
Method in brief: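 HEK293-ACE2 cells (Expi293F stably expressing human ACE2) seeded overnight, then compound for 1 h plus 48 h at 37C. Viability as ATP content by luminescence; normalized to wells with cells and media-only wells.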

[10] = Primary qHTS to identify inhibitors of SARS-CoV-2 cell entry (AID 1645846); also: nearly all actives have a fitted effect of over 45% in size
Method in brief: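 Luminescence readout (Bright-Glo luciferase) 48 h after pseudoparticle addition. HEK293-ACE2 cells, 1500/well; compound pre-incubation 1 h; Normalized to spike PP and bald PP.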

[11] = qHTS for inhibitors of Rabies Virus screened against the NCATS CANVASS Library (AID 1347402); also: 0% is about no effect
[12] = biological target: Alpha-galactosidase (Coffea arabica) (UniProt Q42656); assay: Counterscreen for Glucocerebrosidase Inhibitors: qHTS Assay for Coffee Bean alpha-Galactosidase at pH 4.5 (AID 957; active = well fitted curve in the direction sought with a large enough effect; an effect the other way counts as inactive or inconclusive;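 also: plate controls were enzyme alone for no effect and no enzyme for full effect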)
Chain of Alpha-galactosidase (Coffea arabica) (Q42656 whole entry, looked up): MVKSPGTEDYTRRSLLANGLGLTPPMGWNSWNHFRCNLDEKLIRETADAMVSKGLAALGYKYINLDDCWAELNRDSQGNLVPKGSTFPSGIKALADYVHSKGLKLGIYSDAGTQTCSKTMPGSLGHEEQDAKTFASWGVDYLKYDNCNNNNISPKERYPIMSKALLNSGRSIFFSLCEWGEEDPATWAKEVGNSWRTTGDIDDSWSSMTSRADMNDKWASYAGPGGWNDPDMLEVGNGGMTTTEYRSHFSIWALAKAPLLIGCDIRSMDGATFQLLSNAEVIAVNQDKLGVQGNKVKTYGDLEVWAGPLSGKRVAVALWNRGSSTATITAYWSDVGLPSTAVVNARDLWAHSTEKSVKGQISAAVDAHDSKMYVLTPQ
Method in brief: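 AC50 values derive from Hill-equation modeling of concentration-response data, normalized to no-enzyme and full-activity controls. The pH 4.5 citrate assay used 2 nM coffee bean enzyme and 80 uM fluorogenic substrate for 20 min.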

[13] = biological target: Alpha-galactosidase (Coffea arabica) (UniProt Q42656); assay: Counterscreen for Glucocerebrosidase Inhibitors: qHTS Assay for Coffee Bean alpha-Galactosidase at pH 5.9 (AID 998; active = well fitted curve in the direction sought with a large enough effect; an effect the other way counts as inactive or inconclusive;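 also: plate controls were uninhibited enzyme for no effect and no-enzyme basal signal for full effect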)
Method in brief: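 Green coffee bean enzyme (2 nM) with 4-methylumbelliferyl alpha-D-galactopyranoside (80 uM) in 50 mM citric acid, 0.005% Tween-20, pH 5.9, 20 min at room temperature; compounds 0.7 nM–77 uM. Stopped at pH 10, fluorescence Ex365/Em440; Hill-fit AC50.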

[14] = Validation screen for inhibitors of Lassa infection (AID 463096); also: % is scaled to controls: 0 for no effect and ±100 for the full control effect
[15] = Inducers of the Endoplasmic Reticulum Stress Response (ERSR) in human glioma: Validation (AID 504836; active = well fitted curve in the direction sought with a large enough effect; an effect the other way counts as inactive or inconclusive; also: 0% is about no effect)
Method in brief: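 Stably transfected U87-MG glioma cells carrying a GRP78-based luciferase sensor; 16 h compound incubation. Luminescence end-point read 10 min after Bright-Glo addition at room temperature.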

[16] = Confirmatory qHTS to identify inhibitors of SARS-CoV-2 cell entry (AID 1645844); also: potency is read from the fitted curve at half-maximal effect; nearly all actives have a fitted effect of over 45% in size
Method in brief: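 HEK293-ACE2 cells were pretreated 1 h with compound, then infected with MLV-based pseudoparticles bearing C-terminally truncated Wuhan-Hu-1 spike for 48 h at 37C; luciferase luminescence normalized to spike PP and bald PP wells.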

[17] = VSVG counterscreen qHTS to identify inhibitors of SARS-CoV-2 cell entry (AID 1645847); also: potency is read from the fitted curve at half-maximal effect; nearly all actives have a fitted effect of over 65% in size
Method in brief: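 HEK293-ACE2 cells (Expi293F stably expressing human ACE2) were pretreated with compound for 1 h at 37 °C, then infected with MLV-based VSV-G pseudotyped particles for 48 h. Luciferase luminescence was normalized to VSV-G PP and bald PP wells.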

[18] = activity change, negative = inhibition: at 57.1 µM (top of the series) unless noted

Nc1ncnc2c1ncn2[C@@H]1O[C@H](COP(=O)(O)OP(=O)(O)OP(=O)(O)O)[C@@H](O)[C@H]1O
inactive: Potency [1] | Potency [2] | Potency [3] | Potency [4] | outcome [5] inactive [at 0.573 µM] | activity change, negative = cytotoxicity [6] -18.7% [at 0.573 µM] | activity change, negative = inhibition [7] -11.5% [at 0.573 µM] | activity change, negative = cytotoxicity [8] -8.27% [at 0.573 µM] | activity change, negative = cytotoxicity [9] -13.7% [at 0.702 µM]

CC1=C(/C=C/C(C)=C/C=C/C(C)=C/C=C/C=C(C)/C=C/C=C(C)/C=C/C2=C(C)C[C@@H](O)CC2(C)C)C(C)(C)C[C@H](O)C1
inactive: Potency [1] | Potency [2] | Potency [3] | Potency [4] | Potency [5] | outcome [6] | Potency [7] | outcome [8] | Potency [9]

CCCCCCCCCC(=O)O
inactive: Potency [1] | Potency [2] | Potency [3] | Potency [4] | Potency [5] | outcome [6] | Potency [7] | outcome [8] | Potency [9] | Potency [10, 18]

O=C1CCC(C(=O)O)N1 (stereo not given)
inactive: Potency [1] | Potency [2] | Potency [3] | Potency [4] | Potency [5] | outcome [6] | Potency [7] | outcome [8] | Potency [9]
-17.5%: activity change, negative = inhibition [10, 18]

O=C(O)C(O)Cc1ccc(O)c(O)c1 (stereo not given)
inactive: Potency [1] | Potency [2] | Potency [3] | Potency [4] | outcome [11] | Potency [9]
-13% [at 114 µM]: activity change, negative = inhibition [10, 18]

C[N+](C)(C)CCO
-23.8% [at 114 µM]: activity change, negative = inhibition [10, 18]
inactive: outcome [12] | outcome [13] | Potency [14] | outcome [15] | Potency [1] | Potency [2] | Potency [3] | Potency [4] | Potency [5] | outcome [6] inactive [at 114 µM] | Potency [7] | outcome [8] inactive [at 114 µM] | Potency [9]

CCCCCCCCCCCC(=O)OCC(O)CO (stereo not given)
inactive: Potency [1] | Potency [2] | Potency [3] | Potency [4] | Potency [5] | outcome [6] | Potency [7] | outcome [8] | Potency [9] | Potency [10, 18]

O=c1cc(-c2ccccc2)oc2cc(O)c(O)c(O)c12
inactive: Potency [1] | Potency [2] | Potency [3] | Potency [4] | outcome [11] | Potency [9] | Potency [10, 18]

CCCCCCCCCCCCCCCC(=O)OC[C@@H](NC(=O)C(Cl)Cl)[C@H](O)c1ccc([N+](=O)[O-])cc1
inactive: Potency [1] | Potency [2] | Potency [3] | Potency [4] | Potency [5] | outcome [6] | Potency [7] | outcome [8] | Potency [9] | Potency [10, 18]

CC(=O)O[C@H]1C[C@@H]2CC[C@H]3[C@H]4C[C@H]([N+]5(C)CCCCC5)[C@@H](OC(C)=O)[C@@]4(C)CC[C@@H]3[C@@]2(C)C[C@H]1[N+]1(C)CCCCC1
inactive: Potency [1] | Potency [2] | Potency [3] | Potency [4] | Potency [5] | outcome [6] | Potency [7] | outcome [8] | Potency [9] | Potency [10, 18]
-10.4%: activity change, negative = inhibition [10, 18]

CO[C@H]1C(=O)[C@]2(C)[C@@H](OC)C[C@H]3OC[C@@]3(OC(C)=O)[C@H]2[C@H](OC(=O)c2ccccc2)[C@]2(O)C[C@H](OC(=O)[C@H](O)[C@@H](NC(=O)OC(C)(C)C)c3ccccc3)C(C)=C1C2(C)C
inactive: Potency [1] | Potency [2] | Potency [3] | Potency [4] | Potency [5] | outcome [6] | Potency [7] | outcome [8] | Potency [9]
-81.7%: activity change, negative = inhibition [10, 18]
active: Potency [16] 48.2 nM | Potency [17] 136 nM

N[C@@H](CC(=O)O)C(=O)O
inactive: outcome [13] | Potency [14] | outcome [15] | Potency [1] | Potency [2] | Potency [3] | Potency [4] | activity change, negative = inhibition [5] -20.9% [at 5.34 µM] | outcome [6] inactive [at 5.34 µM] | outcome [7] inactive [at 5.34 µM] | activity change, negative = cytotoxicity [8] 2.41% [at 5.34 µM] | outcome [9] inactive [at 5.25 µM] | outcome [10, 18] inactive [at 5.25 µM]

O=C(Nc1c(Cl)cncc1Cl)c1ccc(OC(F)F)c(OCC2CC2)c1
-7.18%: activity change, negative = inhibition [10, 18]
inactive: Potency [1] | Potency [2] | Potency [3] | Potency [4] | Potency [5] | outcome [6] | Potency [7] | outcome [8] | Potency [9]

COc1cc2c(cc1Cc1cccc(Cl)c1F)c(=O)c(C(=O)O)cn2[C@H](CO)C(C)C
-96.1% and -86.8%: activity change, negative = inhibition [10, 18]
inactive: Potency [1] | Potency [2] | Potency [3] | Potency [4] | Potency [5] | outcome [6] | outcome [8] | Potency [9]
active: Potency [7] 12600 nM | Potency [16] 60.7 nM | Potency [17] 17.1 nM

c1cc(CN2CCCNCCNCCCNCC2)ccc1CN1CCCNCCNCCCNCC1
inactive: Potency [1] | Potency [2] | Potency [3] | Potency [4] | activity change, negative = inhibition [5] -15.1% [at 5.34 µM] | outcome [6] inactive [at 5.34 µM] | outcome [7] inactive [at 5.34 µM] | outcome [8] inactive [at 5.34 µM] | Potency [9]
-25.3%: activity change, negative = inhibition ([10]; SARS-CoV-2 pseudovirus cell entry assay, luminescence, at 5.25 µM (top of the series))
-51.7%: activity change, negative = inhibition ([10]; SARS-CoV-2 pseudovirus cell entry assay, luminescence, at 57.1 µM (top of the series))

C[C@@H](O)[C@H]1C(=O)N2C(C(=O)OCOC(=O)C(C)(C)C)=C(SC3CN(C4=NCCS4)C3)[C@H](C)[C@H]12
inactive: Potency [1] | Potency [2] | Potency [3] | Potency [4] | Potency [5] | outcome [6] | Potency [7] | outcome [8]

CCC(NC(C)C)C(O)c1ccc(O)c(O)c1 (stereo not given)
-5.57%: activity change, negative = inhibition [10, 18]
inactive: Potency [14] | outcome [15] | Potency [1] | Potency [2] | Potency [3] | Potency [4] | Potency [5] | outcome [6] | Potency [7] | outcome [8] | Potency [9]
